This note sets out measurements from PubChem BioAssay (NCATS).

Each structure is given as a SMILES string. Inconclusive results are not listed. Where a call stands in place of a potency, no number is given. Activity calls are given as the source filed them. Calls follow the shape of the dose curve; as a rule, active = well fitted inhibition curve with a large enough effect; inconclusive = small, poorly fitted or top-dose-only effect; inactive = flat fitted curve, though single readings scatter.

In the experiment the target is Aldehyde dehydrogenase, mitochondrial (Homo sapiens) (UniProt P05091). Description: qHTS for Inhibitors of the Aldehyde Dehydrogenase Family (ALDH2) Primary screen (AID 2061308). Also: nearly all actives have a fitted effect of over 55% in size. To be noted: ALDH2 enzyme inhibition qHTS, 1536-well; series mostly up to 56 µM.
For the molecule `Cc1ccc(-c2cc(C(=O)Nc3ccc(C#N)cc3)c3ccccc3n2)cc1C`, the Potency result was “inactive”.

As for `Cn1c2cc(B(O)O)sc2c2cnn(Cc3ccccc3F)c(=O)c21`, the Potency entry was “inactive”. Under `Cc1cn([C@H]2C[C@H](N[S+](=O)([O-])Cc3cccc(Cl)c3)[C@@H](CO)O2)c(=O)[nH]c1=O` stands “inactive”. To `Cc1cc2c(s1)c1cnn(Cc3ccc(C(=O)O)cc3)c(=O)c1n2C` belongs “inactive”; to `Cc1cc(NS(=O)(=O)c2ccc(NC(=O)Cc3ccc(Cl)c(F)c3)cc2)no1`, “inactive”. Take `Cc1cccc(-c2ccc3ncnc(NCc4cc(C)cs4)c3c2)c1`: the Potency result is “inactive”. Turning to `Cc1cc2c(s1)c1cnn(Cc3ccc(F)c(C)c3)c(=O)c1n2C`, the Potency entry is “inactive”. `O=C(OCC#CCSc1nnc(-c2cccc3ccccc23)o1)c1ccsc1`: the Potency entry is “inactive”.

With `COc1ccnc(NC(=S)N2CCN(c3ccc4ccccc4n3)CC2)c1`, the Potency result was “inactive”. Under `Cc1ccc(-c2ccc(=O)n(CC(=O)N(C)[C@H](C)c3ccccc3)n2)cc1` stands “inactive”. With `c1ccc(-c2cnc(Nc3ccc(OCCN4CCCC4)cc3)s2)cc1`, the Potency entry was “inactive”. Under `O=C(Nc1cncnc1)c1cccs1` stands “inactive”.

As for `CN(Cc1ccco1)c1ncnc2ccc(-c3ccccc3Cl)cc12`, the Potency entry is “inactive”.

For `CN1CCC(c2cn(C)c3ccc(OS(=O)(=O)c4c(F)cccc4F)cc23)CC1`, the Potency entry was “inactive”. `C=C1C(=O)OC2CC3(C)C(CC12)C(C)=CC(O)C3OC(C)=O` (configuration not stated): the Potency entry is “inactive”. Under `O=C(O)c1cccc(S(=O)(=O)N2CCN(S(=O)(=O)c3ccc4c(c3)OCCO4)CC2)c1` stands “inactive”; under `COC(=O)c1ccc(-c2c(NC(C)=O)sc3c2CCNC3)cc1`, “inactive”.
